Assay outcomes from PubChem.
Sa growth 42C = inhibitors of Staphylococcus aureus growth at 42 °C. S. aureus RN4220 growth, OD600, 20 h; hits give low values. relative growth, % (test concentration not listed). actives 0.53% (n = 170,000). AID 720641;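 active = relative growth at most 50% at the other temperature and 20+ points below 30 °C, or under 10% at both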
S aureus helic = blocks Staphylococcus aureus DNA helicase. purified S. aureus helicase, fluorescence unwinding assay. inhibition, % (test concentration not listed). actives 0.05% (n = 120,000); in the data active = inhibition above about 25%, passing the limit was not always enough
Large screens that a line does not name were inactive; ! = a repeat was not active. A selection: hits, their analogues and other compounds. The true share with any hit is near 0.52%.

CCN1C/C(=N\S(=O)(=O)c2ccccc2)N(CC)C1=O	none
CC1(C)S[C@@H]2[C@H](NC(=O)Cc3ccccc3)C(=O)N2[C@H]1C(=O)O	Sa growth 42C -0.9 (no result: S aureus helic)
CN(c1ccccc1)S(=O)(=O)c1ccc(NC(=O)c2nc(S(C)(=O)=O)ncc2Cl)cc1	Sa growth 42C -1.2 (no result: S aureus helic)
OC(COc1ccc(Br)cc1)CN1CCCN(c2nc3ccc(Cl)cc3s2)CC1 (centres undefined)	none (no result: S aureus helic)
CC(C)Cn1c(=S)[nH]c2scc(-c3cccs3)c2c1=O	Sa growth 42C 8.9
CCN(CC)S(=O)(=O)c1ccc(C(=O)Nc2ncn(Cc3ccccc3)n2)cc1	none
CCn1cc(C(=O)O)c(=O)c2cc(F)c(N3CCNCC3)nc21	none (no result: S aureus helic)
N#C/C(C(N)=O)=C1/C(=O)Nc2ccc(Br)cc21	Sa growth 42C 9.1
O/N=C/c1ccco1	none
Nc1c(-c2ccccc2)nc2ccccn12	none
CO[C@H]1C=CO[C@@]2(C)Oc3c(C)c(O)c4c(O)c(c5c(nc6cc(C)ccn65)c4c3C2=O)NC(=O)C(C)=CC=C[C@H](C)[C@H](O)[C@@H](C)[C@@H](O)[C@@H](C)[C@H](OC(C)=O)[C@@H]1C	none (no result: S aureus helic)
Cc1ccc(S(=O)(=O)CCC(=O)O)cc1	none
Cc1cccc2nc(-c3ccccn3)c(Nc3ccc(F)cc3)n12	Sa growth 42C 1.2 (no result: S aureus helic)
Cc1c(Sc2ccc(Cl)cc2)cnn1C(=O)Nc1cccc(C(F)(F)F)c1	Sa growth 42C 4.5 (no result: S aureus helic)
O=C(Nc1nnc(C2=COCCO2)o1)c1ccc(Cl)cc1	Sa growth 42C 3.7
C[n+]1ccc(/C=C/c2ccccc2O)c2ccccc21	S aureus helic 50
Cc1ccc(C)c(N2CCN(C(=O)CCc3nnc4n(C)c(=O)c5ccccc5n34)CC2)c1	none (no result: S aureus helic)
Cc1cc(=S)nc(C(C)C)[nH]1	Sa growth 42C 28
O=C(CSc1nccn1Cc1ccccc1)Nc1ccc2c(c1)OCO2	none (no result: S aureus helic)
O=C(O)CCC(=O)N1CCC(c2ccccc2)=N1	none
O=C(O)c1cn(C2CC2)c2cc(N3CCNCC3)c(F)cc2c1=O	Sa growth 42C 0.7! (no result: S aureus helic)
Cc1ccc2c(c1)c1c3n2CCCNC3CCC1 (centres undefined)	none
CCOC(=O)/C(C#N)=C1\C(=O)Nc2ccccc21	none
Oc1oc(-c2cccs2)nc1/C=C1\C=Nc2ccccc21	none
Cc1ccc(NC(=O)c2ccc(CNS(=O)(=O)c3ccc4c(c3)C(C)(C)C(=O)N4C)cc2)cc1C	none (no result: S aureus helic)
CC[C@H]1OC(=O)[C@H](C)[C@@H](O[C@H]2C[C@@](C)(OC)[C@@H](O)[C@H](C)O2)[C@H](C)[C@@H](O[C@@H]2O[C@H](C)C[C@H](N(C)C)[C@H]2O)[C@](C)(OC)C[C@@H](C)C(=O)[C@H](C)[C@@H](O)[C@]1(C)O	Sa growth 42C -0.8 (no result: S aureus helic)
COC(=O)C1=C(\N2CCOCC2)CCCC/C=C\1C(=O)OC	none
COc1ccc(C(=O)Cn2nc(CNc3ccc(Br)cc3)[n+]3c2CCCCC3)cc1	Sa growth 42C 1.4
CCOC(=O)c1ccc(NC(=O)c2nc(S(=O)(=O)Cc3ccccc3)ncc2Cl)cc1	none (no result: S aureus helic)
Cc1ccc(C)c(-c2nnc(NC(=O)c3ccc(S(=O)(=O)N4CCc5ccccc54)cc3)o2)c1	Sa growth 42C 1.9
CCC(=O)OCCN1C(=O)c2ccccc2C1=O	none
N#CC(=C1CCN(Cc2ccccc2)CC1)c1ccccc1	none
O=C(/C=C(\O)c1ccc(Br)cc1)C(=O)Nc1ccccc1	none (no result: S aureus helic)
Cc1[nH]n(-c2nc3ccccc3[nH]2)c(=O)c1C1OC(=O)c2ccccc21 (centres undefined)	none
O=C(NC(Cc1ccccc1)C(=O)Nc1nnc(-c2ccco2)o1)OCc1ccccc1 (centres undefined)	none
Cc1noc(C)c1COC(=O)c1ccc(S(=O)(=O)N(C)C)cc1	none
CC(C)NC(=O)n1cc(F)c(=O)[nH]c1=O	Sa growth 42C -0.6
O=C1C=C(c2ccccc2)C(=O)c2ccccc21	Sa growth 42C 3.8 (no result: S aureus helic)
C/C=C/C(=O)OCc1ccccc1Cl	none
Cc1sc2nc(CC#N)[nH]c(=O)c2c1C	none
O=c1[nH]c2nonc2nc1Nc1ccccc1F	none
Cn1c(C2CC(=O)N(c3cccc4ccccc34)C2)nc2ccccc21 (centres undefined)	Sa growth 42C 0.4
CCN(CC)c1ncc2c(=S)[nH]c(=S)[nH]c2n1	none (no result: S aureus helic)
CC(C)c1nnc(NC(=O)c2nc(S(=O)(=O)Cc3ccccc3)ncc2Cl)s1	Sa growth 42C 7.3 (no result: S aureus helic)
CCC(=O)Nc1nnc(-c2ccc3c(c2)CCCC3)o1	Sa growth 42C -0.4
C/C(=N\OC(=O)c1ccccc1)c1cc(-c2ccccc2)no1	none
COc1cccc2c(=O)cc(C)[nH]c12	none
COc1ccccc1NC(=O)CC(O)(C(F)(F)F)C(F)(F)F	none
COc1c(I)cc(Cl)c2cccnc12	none (no result: S aureus helic)
CC(C)(C)c1ccc(CSc2n[nH]c(=O)[nH]c2=O)cc1	none
Nc1nnc2c(Nc3ccccc3)nc3nonc3n12	none
Cc1ccc(-c2nnc(NC(=O)c3ccc4c(c3)OCCO4)o2)c(C)c1	none (no result: S aureus helic)
C=CCSc1ncc2c(=S)[nH]c(=S)[nH]c2n1	Sa growth 42C 0.0 (no result: S aureus helic)
COc1ccc(Cl)cc1S(=O)(=O)N1CCCCCC1	none (no result: Sa growth 42C)
NCC1CC2CCC1C2 (centres undefined)	none
NCCN1C(=O)S/C(=C\c2ccc(Cl)c(Cl)c2)C1=O	Sa growth 42C -0.6
Cc1c(C(=O)O)oc2ccc(S(=O)(=O)NC3CCCCC3C)cc12 (centres undefined)	none
CC(=O)Oc1ccccc1C(=O)Nc1ccc(C(N)=O)cc1	none
Cc1ccc(-c2noc(CN(C(=O)Nc3ccccc3C)C(C)C)n2)cc1	none
CCn1cc(CN(C)C(=S)Nc2sc3c(c2C(=O)OC)CCC(C)C3)c(C)n1 (centres undefined)	none
CN1C(=O)c2ccccc2N(C)C1c1ccc(F)cc1 (centres undefined)	none
Cc1nn(CC(=O)c2ccc(Br)cc2)c(N)[n+]1C	none (no result: Sa growth 42C)
Cc1cc(C)n(-c2ncc(S(=O)(=O)C(C)(C)C)c(N)n2)n1	none
N#Cc1cccc(CSc2nc3ccc(C(F)(F)F)cc3[nH]2)c1	none (no result: S aureus helic)
CN1CCN(c2c(F)cc3c(=O)c(C(=O)O)cn(CCF)c3c2F)CC1	none (no result: S aureus helic)
Nc1ccc(Br)cc1C(O)c1ccccc1Cl (centres undefined)	none
CC(C)CC(=O)N[C@H](C(=O)NC(C(=O)NC(CC(C)C)[C@@H](O)CC(=O)N[C@@H](C)C(=O)N[C@@H](CC(C)C)[C@@H](O)CC(=O)O)C(C)C)C(C)C (some centres undefined)	none (no result: S aureus helic)
O=C(Nc1ccnn1C1CCCC1)c1ccc2c(c1)CCC2	none
CC(=O)O[C@H]1C[C@@]2(C)[C@@H](C[C@@H](O)C3[C@]2(C)CC[C@H]2[C@H](C)[C@H](O)CC[C@]32C)/C1=C(/CCC=C(C)C)C(=O)O (some centres undefined)	Sa growth 42C 0.6 (no result: S aureus helic)
CCC(=O)Nc1nc2ccccc2s1	none
N#CSCC(=O)c1cccs1	Sa growth 42C 1.0
Cc1ccc(CS(=O)(=O)c2ncc(Cl)c(C(=O)Nc3nc4ccc(C)cc4s3)n2)cc1	none (no result: S aureus helic)
COc1ccc(/C=C(\C#N)c2ccc(OC)cc2)cc1	none (no result: S aureus helic)
CCN1C=C/C(=C\c2cc[n+](CC)c3ccccc23)c2ccccc21	Sa growth 42C 5.5, S aureus helic 82
CNC(=S)Nc1cc(Cl)ccc1OC	none
O=C(O)CSc1ccc(-c2ccccc2)nn1	none
O=c1cc(C(F)(F)F)[nH]c2c(Br)cccc12	Sa growth 42C 3.1
NC(=S)N1CCCC1	none
O=C(O)[C@H]1/C(=C/CO)O[C@@H]2CC(=O)N21	Sa growth 42C 15 (no result: S aureus helic)
N#CCN(CC#N)C(=O)c1cccs1	none (no result: S aureus helic)
O=C1/C(=C/c2ccncc2)CCC/C1=C\c1ccncc1	Sa growth 42C -0.2
c1cc2c(cc1C1CCCCC1)c1c3n2CCCNC3CCC1 (centres undefined)	Sa growth 42C -0.8
O=C(/C=C(\O)c1ccccc1)C(=O)Nc1cccc(F)c1	Sa growth 42C -0.6
COc1ccc(-c2cc(C(F)F)nc(-n3nc(C)cc3C)n2)cc1	none
